What all share (test): NCI-60 one-dose screen, 48 h (100 = growth as untreated, 0 = no growth, -100 = all killed)
Holding throughout (conditions): 10 µM

Assay [1] has as its system SR leukemia.
In assay [2] the test system is RPMI-8226 leukemia.
Assay [3] has as its system OVCAR-8 ovarian.
Assay [4] deals with OVCAR-5 ovarian.
The test system of assay [5] is OVCAR-4 ovarian.
The test system of assay [6] is SK-OV-3 ovarian.
The subject of assay [7] is IGROV1 ovarian.
Assay [8] relates to OVCAR-3 ovarian.
For assay [9], the system named is HS 578T breast.
The subject of assay [10] is NCI/ADR-RES ovarian.

This is part of a sample that, as a whole, favours compounds with a hit. Of some 83,000 tested, about 20% had one in any assay.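 Assay: single dose, 48 h. Readout: percent growth (0 = no net growth; negative = cell death). Active: <10.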 Values without a mark were called inactive. Activity calls are given as the source filed them.

As for `C1CNC(C2=NCCN2)=N1`, the growth in assay [1] was 96.1%; in [2], 109%; in [3] it was 102%; in assay [4] it was 105%; in assay [5], 105%; in [6], 104%. In addition, the growth is 107% in [7], 94.2% in assay [8], 101% in [9] and 108% in [10].
In the case of `CC(=O)OCC(=O)[C@@]1(O)CC[C@H]2[C@@H]3CC[C@@H]4C[C@H](O)CC[C@]4(C)[C@H]3C(=O)C[C@@]21C`, the growth in assay [1] was 95.2%; in assay [2], 95.1%; in assay [3], 107%; in assay [4], 112%; in assay [5], 116%; in assay [6] it was 109%. For the same compound, the growth in [7] is 93.3%; in assay [8], 122%; in [9] it was 100%; in assay [10] it was 110%.
Consider `c1cc2cccc3c4cccc5cccc(c(c1)c23)c54`, for which the growth is 108% in [1]; 113% in [2]; 112% in assay [3]; 106% in [4]; 95.5% in assay [5]; 94.1% in assay [6]. Moreover, the growth in assay [7] was 125%; in assay [8], 108%; in [9] it was 112%; in assay [10], 108%.
As for `CCOC(=O)c1ccc(Nc2sc(C(=O)c3cccc([N+](=O)[O-])c3)c(N)c2C#N)cc1`, the growth in assay [1] was -28.3% (active); in [2] it was -3.9% (active); in assay [3] it was 35.7%; in assay [4], 38.1%; in [5], 33.1%; in [6], 27.6%. Moreover, the growth in assay [7] is -6.69% (active); in assay [8], -44.8% (active); in assay [9], 15.5%; in [10], 26.8%.
Consider `O=C(NN=C1CCCCC1)C(=O)NN=C1CCCCC1`, for which the growth is 83.7% in assay [1]; 99.6% in [2]; 100% in assay [3]; 105% in [4]; 115% in assay [5]; 101% in [6]. For the same compound, the growth in assay [7] is 127%; in [8], 123%; in [9], 115%; in assay [10], 114%.
As to `CC1(O)CCCCC1O` (stereo not given), the growth is 103% in assay [1]; 98.6% in assay [2]; 105% in assay [3]; 103% in assay [4]; 107% in assay [5]; 101% in assay [6]. Moreover, the growth is 90.9% in assay [7], 120% in [8], 102% in [9] and 105% in assay [10].
Regarding `c1ccc2c(c1)Sc1ccccc1S2`, the growth was 117% in [1]; 99.2% in assay [2]; 99.3% in assay [3]; 108% in assay [4]; 98.8% in assay [5]; 112% in [6]. For the same compound, the growth is 106% in assay [7], 113% in assay [8], 102% in assay [9] and 101% in [10].
`Nc1ccc(N=Nc2ccc(S(=O)(=O)O)cc2)c2ccccc12`: the growth was 96.9% in assay [1]; 98% in assay [2]; 103% in assay [3]; 106% in [4]; 103% in [5]; 72.2% in assay [6]. For the same compound, the growth in assay [7] is 94.1%; in [8] it was 99%; in assay [9], 96.6%; in assay [10], 97.3%.
As for `O=C1Cc2ccccc2C(=O)O1`, the growth is 79.3% in [1]; 93.4% in [2]; 102% in [3]; 106% in assay [4]; 112% in [5]; 114% in [6]. Moreover, the growth in assay [7] was 114%; in assay [8], 127%; in assay [9] it was 107%; in assay [10], 114%.
For `CCCCCCCCCCC(C)Br` (stereo not given), the growth in [1] is 93.8%; in assay [2], 101%; in [3], 108%; in assay [4], 104%; in assay [5] it was 109%; in assay [6] it was 98.3%. In addition, the growth in [7] was 106%; in [8], 108%; in [9] it was 116%; in assay [10], 105%.
Regarding `COC(=O)c1ccccc1N(C)C`, the growth in assay [1] was 78.2%; in assay [2], 100%; in assay [3] it was 105%; in assay [4], 114%; in [5], 101%; in [6], 95.7%. Further, the growth in assay [7] was 106%; in [8], 106%; in assay [9] it was 105%; in assay [10] it was 101%.
Turning to `CCOC(=O)C(CCC(C)C)C(=O)OCC`, the growth in assay [1] was 79.7%; in assay [2] it was 98.8%; in [3], 95.6%; in assay [4], 107%; in [5], 107%; in assay [6] it was 106%. The growth is 102% in [7], 109% in [8], 115% in assay [9] and 108% in assay [10].
As for `CCCCCC(C)(CC(=O)O)CC(=O)O`, the growth was 94.1% in assay [1]; 119% in [2]; 103% in [3]; 97.4% in assay [4]; 104% in assay [5]; 114% in [6]. Moreover, the growth in [7] is 110%; in assay [8], 126%; in assay [9] it was 107%; in assay [10], 119%.
For `O=C(Cc1ccccc1)Cc1ccccc1`, the growth in [1] is 104%; in [2], 103%; in assay [3] it was 89.6%; in assay [4] it was 95.8%; in assay [5], 97.2%; in assay [6] it was 99.8%. The growth in assay [7] was 104%; in assay [8], 106%; in assay [9], 106%; in assay [10], 110%.

The record behind these values is PubChem BioAssay (NCI).
